PubChem BioAssay AID504604 (National Center for Advancing Translational Sciences (NCATS), 2011)
Activity calls are given as the source filed them. Calls follow the shape of the dose curve; as a rule, active = well fitted inhibition curve with a large enough effect; inconclusive = small, poorly fitted or top-dose-only effect; inactive = flat fitted curve, though single readings scatter.

Assay: Quantitative high throughput screen to test activity of anti-malarial compounds in the Dd2 strain of Plasmodium Falciparum
Conditions: P. falciparum Dd2 in RBCs, SYBR Green growth, 72 h
Excerpt: NIH Molecular Libraries Probe Production Network [MLPCN] NIH Chemical Genomics Center [NCGC] MLPCN Grant: R21 NS059500 Assay Provider: David Fidock and Eric Ekland, Columbia University The goal of this screen is to measure the ability of a set of anti-malarial compounds to inhibit the Dd2 strain of P. falciparum. These compounds have been screened in a delayed death phenotype assay and have been identified as inhibitors of the delated death phenotype, by inhibiting the development of the apicoplast in the malarial parasite Plasmodium falciparum (described below) The biochemical processes that make this organelle essential for erythrocytic stage parasites are not well understood. However, antibiotics, such as azithromycin and tetracycline, which target the apicoplast translational machinery, have a potent antimalarial effect. […] We have developed a cell-based assay that measures parasite growth based on the expression of an integrated copy of a firefly luciferase reporter. To detect small molecules that cause this 'delayed death' phenotype, erythrocytes infected with the luciferase-expressing parasites were incubated with compounds for either one or two generations, corresponding to 48 and 96 hours, respectively. […] Growth inhibition is detected by a decrease in luciferase activity […]

SMILES | Potency
COc1ccc(COC[C@H](C)N2C[C@@H](C)[C@H](CN(C)S(=O)(=O)c3ccc(F)cc3)OCCCC[C@H](C)Oc3ccc(NC(=O)Nc4ccccc4)cc3C2=O)cc1 | 0.0142 µM (active)
C[C@@H]1CN([C@@H](C)CO)C(=O)c2cc(NC(=O)Nc3ccccc3)ccc2O[C@@H](C)CCCCO[C@H]1CN(C)C(=O)Oc1ccccc1 | 8.96 µM (active)
